Many of the other results were omitted from the sample, so hits are more common in it than they were.
ROC1-CUL1 inh – inhibitors of human ROC1-CUL1 ubiquitin ligase activity; E3 ubiquitin-protein ligase RBX1 (Homo sapiens) + Cullin-1 (Homo sapiens), P62877+Q13616; in vitro K48 di-Ub FRET, acceptor:donor ratio, 45 min; hit rate 0.6% among 140,000; inhibition, % at 10 µM; AID 1347404, 2020; in the data active = inhibition above about 25%
Target sequence (P62877 whole entry, looked up): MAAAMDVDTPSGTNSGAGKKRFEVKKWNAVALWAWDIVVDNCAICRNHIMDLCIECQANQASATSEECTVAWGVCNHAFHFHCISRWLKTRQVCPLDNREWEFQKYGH
Target sequence (Q13616 whole entry, looked up): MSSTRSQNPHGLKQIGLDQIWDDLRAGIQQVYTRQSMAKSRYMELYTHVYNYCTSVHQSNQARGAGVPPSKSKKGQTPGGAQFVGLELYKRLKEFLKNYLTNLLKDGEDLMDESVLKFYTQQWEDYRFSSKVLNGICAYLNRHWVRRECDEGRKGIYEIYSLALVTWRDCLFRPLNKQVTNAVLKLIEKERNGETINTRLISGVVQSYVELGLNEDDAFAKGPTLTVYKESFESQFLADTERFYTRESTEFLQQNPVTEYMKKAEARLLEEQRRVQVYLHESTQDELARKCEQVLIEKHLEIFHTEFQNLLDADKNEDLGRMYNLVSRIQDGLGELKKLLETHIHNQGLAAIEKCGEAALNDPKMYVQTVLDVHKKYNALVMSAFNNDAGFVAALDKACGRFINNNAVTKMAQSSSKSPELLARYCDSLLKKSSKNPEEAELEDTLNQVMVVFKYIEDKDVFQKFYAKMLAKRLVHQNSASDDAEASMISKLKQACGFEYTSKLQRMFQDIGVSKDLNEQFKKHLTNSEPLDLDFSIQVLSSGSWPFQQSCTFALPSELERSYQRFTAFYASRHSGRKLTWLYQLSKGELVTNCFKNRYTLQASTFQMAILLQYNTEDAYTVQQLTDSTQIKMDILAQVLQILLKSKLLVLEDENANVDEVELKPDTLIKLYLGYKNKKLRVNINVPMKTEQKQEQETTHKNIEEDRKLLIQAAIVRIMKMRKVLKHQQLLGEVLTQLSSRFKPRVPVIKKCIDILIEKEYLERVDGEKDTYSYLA
Of the large screens only hits and unclear results are named; the others gave an inactive call.

COc1ccccc1NC(=O)COc1cccc2ccccc12	none
Cc1cc(C)c2nc(N3C(=O)C(=O)C(C(=O)c4cc5ccccc5o4)C3c3ccc(F)cc3)sc2c1 (stereo not drawn)	none
COc1ccc2c(c1)C(O)(C(F)(F)F)C(=O)O2 (stereo not drawn)	none
CCCc1noc(CN2CCC(C(O)Cc3ccccc3)CC2)n1 (stereo not drawn)	none
CCOc1cc(/C=C2\SC(=S)N(c3cccc(Cl)c3)C2=O)ccc1OCC(=O)O	ROC1-CUL1 inh 33
CC(Cc1ccsc1)NC(=O)C1CC(=O)c2sc(NC(=O)c3c(F)cccc3Cl)nc2C1 (stereo not drawn)	none
COc1ccc(C2CC(c3ccc(Br)cc3)=Nc3nc(CCCO)nn32)cc1 (stereo not drawn)	none
O=C1S/C(=C\c2cc(Br)c(O)c(Br)c2)C(=O)N1Cc1ccc(F)cc1	ROC1-CUL1 inh 31
CC(=O)Nc1ccc2c(c1)C(=O)N(c1ccc3ccccc3c1)C2=O	none
Cc1c(-c2[nH]nc(N)c2N=Nc2ccccc2)c(=O)n(-c2ccccc2)n1C	none
N#C/C(=N\Nc1c(Cl)cc(Cl)cc1Cl)C(=O)c1ccc(Cl)cc1	ROC1-CUL1 inh 82.2
CCN(CC)c1ccc(/C=N/NC(=O)c2cc3c(ccc4ccccc43)o2)c(OC)c1	none
CC(=O)Sc1c(-c2ccc(Br)cc2)nn2c3ccccc3n(C)c12	none
O=C1OC(c2cc(F)c(F)cc2Cl)=N/C1=C/c1cccs1	none
Cc1cc(OCCOc2ccccc2/C=C2\C(=O)NN(c3ccccc3)C2=O)ccc1Cl	none
CCOc1ccc(NC(=S)NCCCO)cc1	none
CC1=NOC(=O)/C1=C\c1ccc(-c2cc(Cl)ccc2Cl)o1	ROC1-CUL1 inh 97
CCCCCCCCCCCCCCCCCCOc1ccc(/C=C/C(=O)O)cc1I	none
CCCN1CCC(NC(=O)c2cccc(C(F)(F)F)c2)CC1	none
CC1=NN(c2ccccc2)C(=O)/C1=C/c1ccc(OCCCOc2ccccc2)cc1	none
Cc1[nH][nH]c(=O)c1C(c1cccc(OCc2ccccc2Cl)c1)c1c(C)[nH][nH]c1=O	none
Cc1ccc2oc3ccccc3c(=O)c2c1	none
O=C(Nc1cc(Cl)ccc1O)c1cnn2c(-c3ccccc3)cc(-c3ccccc3)nc12	none
O=C(c1ccc(Cl)s1)N1CCN(Cc2ccc(F)cc2)CC1	none
Cc1ccc(C(=O)/C=C/c2ccco2)c(O)c1	ROC1-CUL1 inh 34
COc1cc(NS(=O)(=O)c2ccc(NC(=O)c3ccc(COc4ccc5c(c4)CCC5)o3)cc2)ncn1	none
CCCN1CCN(CCCNC(=O)c2ccc3c(c2)sc2nc(-c4ccc(OCC)cc4)cn23)CC1	none
CCN=C1CC=CC=C(C(=O)/C=C/c2ccccc2OC)C1=O	ROC1-CUL1 inh 86.5
NC(=O)c1ccc(N2CCN(c3cccc(Cl)c3)CC2)nc1	none
C=CCN1C(=O)NC(=O)/C(=C\c2ccc(-c3cc(Cl)ccc3Cl)o2)C1=O	ROC1-CUL1 inh 97
C1=CC2c3c(ccc4ccccc34)NC(c3cccc4ccccc34)C2C1 (stereo not drawn)	none
O[C@H]1CN(Cc2nc(-c3ccc(F)cc3)cs2)C[C@@H]1N1CCOCC1	none
CC1(C)CC(=O)C2C(=NC3=C(C(=O)c4ccccc43)C2c2ccccc2)C1 (stereo not drawn)	none
COc1cc(CNc2ccc(N3CCCCC3)cc2)cc(Cl)c1OCc1cccs1	none
O=C(Nc1cc(-c2ccccc2)nn1-c1ccccc1)c1ccccc1	none
Cc1cc(OC(=O)COc2ccc3ccccc3c2)ccc1Br	none
C/C(=N\N1CCN(C2c3ccccc3-c3ccccc32)CC1)c1ccc(F)cc1	none
CCOc1cc(/C=C2\C(=O)NN(c3ccccc3)C2=O)ccc1OCc1ccccc1C	none
C=CCN1C(=O)S/C(=C/c2cc(C)n(CCOC)c2C)C1=O	none
CC(=O)Oc1ccc(OC(C)=O)c2c1C(=O)C=CC2=O	ROC1-CUL1 inh 99
Cc1ccccc1/C=C/C(=O)C1C=C(Br)C=C(Br)C(=O)C1=O (stereo not drawn)	ROC1-CUL1 inh 54
N#CC1C(=N)Oc2cc(O)c(C=Nc3ccc(Cl)c(Cl)c3)cc2C1c1cccc(I)c1 (stereo not drawn)	none
C/C(=N\NC(=O)CCn1nnc2ccccc21)c1ccc2ccccc2c1	none
Cc1ccc(/C=C/C(=O)Nc2cccnc2)o1	ROC1-CUL1 inh 45
CCOC(=O)c1ccc(N=C2CC(c3ccc(F)cc3)N(c3ccc(C(=O)OCC)cc3)C2=O)cc1 (stereo not drawn)	none
CCn1cc(C(=O)N2CCCC(C(=O)c3ccc4ccccc4c3)C2)cn1 (stereo not drawn)	ROC1-CUL1 inh 68
Cc1cc(/C=C2\C(=O)NC(=S)N(C)C2=O)c(C)n1-c1ccccc1F	none
CCOc1cc(C2C(C(=O)c3cc4ccccc4o3)C(=O)C(=O)N2c2nnc(SCc3cccc4ccccc34)s2)ccc1O (stereo not drawn)	none
O=C(CN1C(=O)S/C(=C\c2ccc(Sc3ccc(Cl)cc3)s2)C1=O)Nc1ccc(N2CCOCC2)cc1	none
CC(=O)Nc1ccc(OC(=O)c2ccc(Cl)c([N+](=O)[O-])c2)cc1	none
CC(NC(=O)c1cc(COc2ccccc2)[nH]n1)c1ccncn1 (stereo not drawn)	none
C#CCOc1ccc(C2C3=C(N=C(C)C2C(=O)OC)c2ccccc2C3=O)cc1OCC (stereo not drawn)	none
Cc1ccc(-c2ccccc2)n1-c1ccc(C(=O)O)cc1	none
C=CCN1C(=O)/C(=C/c2cc(Br)cc(OC)c2OC)C(=O)NC1=S	none
N#C/C(=N/Nc1ccc(Cl)cc1Cl)C(=O)c1ccc(Cl)cc1	none
Cc1ccc(S(=O)(=O)N=C2Cc3ccccc3N2C)cc1	ROC1-CUL1 inh 27.0
CCOc1ccc(/C=C2/C(=O)NN(c3ccc(I)cc3)C2=O)cc1	none
CCCn1c(C)c(CC(=O)N2CCC[C@H]2C(N)=O)c2c1CC(C)(C)CC2=O	none
COc1ccc(C(Nc2ccccn2)c2ccc3cccnc3c2O)cc1Br (stereo not drawn)	none
Cc1ccc(-n2nnnc2SCc2ccc(F)cc2Cl)cc1C	none
CCOCC(=O)NCc1cccnc1	none
O=C(COCCOc1cnn(-c2ccccc2)c(=O)c1Cl)c1ccccc1	none
Cc1nc(-c2ccncc2)ncc1C(C)NC1CCCCC1 (stereo not drawn)	none
Cc1ccc(C(=O)Nc2cccc(C(=O)O)c2)cc1S(=O)(=O)N1CCCC1	none
O=c1cc(-c2ccccc2)nc(Sc2c(-c3ccccc3)c3ccccc3[nH]c2=O)[nH]1	none
CCOc1ccc(-c2cn3c(n2)sc2cc(C(=O)NCCCN4CCCCCC4)ccc23)cc1	ROC1-CUL1 inh 42
Cc1ccc(C)n1-c1cccc(Cl)c1Cl	none
O=C(COc1ccc(F)cc1)N/N=C/c1cn[nH]c1-c1ccc(Cl)c(Cl)c1	none
O=C(c1ccc(Cl)s1)N1CCN(C2CCCCC2)CC1	ROC1-CUL1 inh 72
CCc1c(-c2ccccc2)n(-c2ccccc2)c2ccccc12	none
O=C1NC(=O)N(c2ccc(Cl)cc2)C(=O)/C1=C\c1c2ccccc2cc2ccccc12	none
O=C(Cn1c(O)c(N=NC(=O)c2cccc(NC(=O)c3ccccc3)c2)c2ccccc21)Nc1ccccc1	none
O=C1NC(=S)N(c2ccc(Br)cc2)C(=O)/C1=C/c1cccn1-c1ccccc1	none
CC(=O)c1ccccc1Sc1ccc(Cl)cc1	none
